Several values for one entry are separate records, joined by “and”; a condition that tells them apart may be missing. Identical values can stand only once. Activity calls are given as the source filed them. The rule behind the calls is not given here.
Biological target: Serine/threonine-protein kinase PLK1 (Homo sapiens) (UniProt P53350)
Test: Plk1 polo box domain binding inhibitors, SAR follow-up, biochemical, fluorescence polarization, purchased analogs (AID 1053)
Conditions: Plk1 PBD fluorescence polarization peptide binding; at 20 µM; hits give high values

Sequence of Serine/threonine-protein kinase PLK1 (Homo sapiens) (P53350 whole entry, looked up, the tested form may be a part): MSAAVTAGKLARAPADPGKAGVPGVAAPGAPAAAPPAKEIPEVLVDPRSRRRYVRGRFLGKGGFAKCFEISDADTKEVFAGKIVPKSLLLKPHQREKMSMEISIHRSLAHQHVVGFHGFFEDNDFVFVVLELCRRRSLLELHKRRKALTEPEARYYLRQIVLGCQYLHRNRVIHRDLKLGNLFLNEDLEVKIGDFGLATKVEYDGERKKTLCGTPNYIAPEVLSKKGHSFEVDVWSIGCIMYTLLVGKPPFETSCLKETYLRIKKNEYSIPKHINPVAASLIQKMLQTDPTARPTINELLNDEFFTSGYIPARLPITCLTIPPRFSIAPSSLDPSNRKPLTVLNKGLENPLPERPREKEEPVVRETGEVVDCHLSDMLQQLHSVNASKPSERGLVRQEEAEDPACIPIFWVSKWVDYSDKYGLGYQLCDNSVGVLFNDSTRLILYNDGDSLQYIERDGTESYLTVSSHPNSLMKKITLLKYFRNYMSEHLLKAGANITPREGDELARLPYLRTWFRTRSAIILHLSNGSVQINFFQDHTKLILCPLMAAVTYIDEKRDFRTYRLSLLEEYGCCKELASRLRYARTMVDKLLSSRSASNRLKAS

inhibition, inactive:
CC(=O)N(CN1C(=O)c2ccccc2C1=O)c1cccc(F)c1 -51.8%
CCn1nc(-c2ccc(C(F)(F)F)cc2)nc2c(=O)n(C)c(=O)nc1-2 10.8%
COc1ccc(N(CN2C(=O)c3ccccc3C2=O)C(C)=O)cc1 -43.9% and -51.6%
Cn1c(=O)[nH]c2nnc(-c3ccc4c(c3)OCO4)nc2c1=O -38.9% and 28%
CC(=O)N(/C=C1\Sc2ccccc2C1=O)c1cc(C(F)(F)F)ccc1Cl -73.4% and -36.2%
CCCCOC(=O)c1ccc(N=Cc2c(O)[nH]c(=O)[nH]c2=O)cc1 44.5%
CC(=O)N(CN1C(=O)c2ccccc2C1=O)c1ccc(I)cc1 -50.3% and -70.1%
COc1ccccc1N(CN1C(=O)c2ccc([N+](=O)[O-])cc2C1=O)C(C)=O -55.2%
CC(=O)N(CN1C(=O)c2ccccc2C1=O)c1ccc2ccccc2c1 -49.2%
Cn1nc(-c2ccc([N+](=O)[O-])cc2)nc2c(=O)n(C)c(=O)nc1-2 31.6%
Cn1c(=O)[nH]c2nnc(-c3ccc(C(F)(F)F)cc3)nc2c1=O -39.5% and -40.5%
CCCCCC(=O)N(CN1C(=O)c2ccccc2C1=O)c1ccc(OCc2ccccc2)cc1 -7.17%
O=C1NC(=O)C(=Cc2cc(Cl)c(OCc3ccc(C(=O)O)cc3)c(Cl)c2)C(=O)N1 -37.4%

Reference: PubChem BioAssay AID1053 (University of Pittsburgh Molecular Library Screening Center, 2008)
